The record followed here is PubChem BioAssay (EPA / NIEHS).

What all share (conditions): mRNA level, 48 h; actives raise or lower the signal
Read-out in experiment [1]: adenosine kinase (ADK) gene, ADK (gene 132)
Briefly: LTEA_HepaRG_ADK: Life Technologies and Expression Analysis (LTEA) Assay for adenosine kinase (ADK) gene using HepaRG (AID 2283471). The procedure, abridged:
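Differentiated HepaRG cells dosed 48 h in serum-free induction medium, 0.5% DMSO vehicle, eight half-log concentrations from 100 uM, in duplicate. ADK mRNA by TaqMan qRT-PCR normalised to ACTB, GAPDH, POLR2A; bidirectional fit versus DMSO.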

Read-out in experiment [2]: Alpha-fetoprotein (AFP) gene, AFP (gene 174)
Put plainly: LTEA_HepaRG_AFP: Life Technologies and Expression Analysis (LTEA) Assay for Alpha-fetoprotein (AFP) gene using HepaRG (AID 2283472). The procedure, abridged: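 After a 48 h plating period, cells are moved to serum-free induction medium and dosed in duplicate (100 uM maximum, half-log dilutions, 0.5% DMSO) for another 48 h. Total RNA goes to TaqMan qRT-PCR; AFP signal is housekeeping-normalized.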

Read-out in experiment [3]: BCL2L11 (gene 10018)
Briefly: LTEA_HepaRG_BCL2L11: Life Technologies and Expression Analysis (LTEA) Assay for Bcl-2 (BCL2L11) gene using HepaRG (AID 2283473). The procedure, abridged: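 HepaRG, 48 h exposure, 8-pt half-log series from 100 uM in 0.5% DMSO, duplicates; qRT-PCR (Fluidigm TaqMan) for BCL2L11, housekeeping-normalized; bidirectional curve fit relative to DMSO baseline.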

Read-out in experiment [4]: Apolipoprotein A-V (APOA5) gene, APOA5 (gene 116519)
Put plainly: LTEA_HepaRG_APOA5: Life Technologies and Expression Analysis (LTEA) Assay for Apolipoprotein A-V (APOA5) gene using HepaRG (AID 2283474). The procedure, abridged:
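HepaRG, 48 h chemical exposure in serum-free induction medium, 8-pt half-log series (top 100 uM), 0.5% DMSO vehicle, duplicates. Readout: APOA5 mRNA by qRT-PCR, housekeeping-normalized; bidirectional fit vs DMSO baseline.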

Read-out in experiment [5]: Apoptosis regulator Bcl-2 (Homo sapiens) (UniProt P10415)
Briefly: LTEA_HepaRG_BCL2: Life Technologies and Expression Analysis (LTEA) Assay for Bcl-2 gene using HepaRG (AID 2283475). The procedure, abridged: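 Expression change of BCL2 mRNA in HepaRG after 48 h dosing, quantified by TaqMan qRT-PCR against three endogenous controls. Concentration-response used eight points up to 100 uM, vehicle 0.5% DMSO.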

Read-out in experiment [6]: Bcl-2 (BID) gene, BID (gene 637)
Briefly: LTEA_HepaRG_BID: Life Technologies and Expression Analysis (LTEA) Assay for Bcl-2 (BID) gene using HepaRG (AID 2283476). The procedure, abridged:
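Gain or loss of BID expression is fitted relative to 0.5% DMSO vehicle. Human HepaRG liver cells received a 48 h chemical exposure over an eight-point concentration range.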

Read-out in experiment [7]: Caspase-3 (Homo sapiens) (UniProt P42574)
Put plainly: LTEA_HepaRG_CASP3: Life Technologies and Expression Analysis (LTEA) Assay for cysteine-aspartic acid protease (CASP3) using HepaRG (AID 2283477). The procedure, abridged: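 HepaRG, 48 h exposure, 8 conc. (top 100 uM, half-log steps, duplicate), 0.5% DMSO vehicle; qRT-PCR of CASP3 transcript, housekeeping-normalised (ACTB/GAPDH/POLR2A); bidirectional curve fit vs DMSO baseline.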

Read-out in experiment [8]: Cytochrome P450 (CYP24A1), CYP24A1 (gene 1591)
Briefly: LTEA_HepaRG_CYP24A1: Life Technologies and Expression Analysis (LTEA) Assay for Cytochrome P450 (CYP24A1) using HepaRG (AID 2283478). The procedure, abridged:
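qRT-PCR read-out: CYP24A1 transcript levels normalized to three housekeeping genes, bidirectional curve fits against 0.5% DMSO baseline. Human HepaRG cells treated 48 h with chemicals at eight concentrations from 100 uM in half-log steps.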

Read-out in experiment [9]: Cytochrome P450 (CYP1A2), CYP1A2 (gene 1544)
Put plainly: LTEA_HepaRG_CYP1A2: Life Technologies and Expression Analysis (LTEA) Assay for Cytochrome P450 (CYP1A2) using HepaRG (AID 2283479). The procedure, abridged:
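HepaRG, 48 h exposure, top 100 uM, half-log 8-pt, 0.5% DMSO vehicle, duplicates. Readout: TaqMan qRT-PCR of CYP1A2 mRNA, housekeeping-normalized (ACTB/GAPDH/POLR2A). Gain/loss fit relative to DMSO baseline.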

Read-out in experiment [10]: cysteine-aspartic acid protease (CASP8), CASP8 (gene 841)
Put plainly: LTEA_HepaRG_CASP8: Life Technologies and Expression Analysis (LTEA) Assay for cysteine-aspartic acid protease (CASP8) using HepaRG (AID 2283480). The procedure, abridged: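 Differentiated HepaRG cells in serum-free induction medium, 48 h exposure, eight-point half-log series from 100 uM in 0.5% DMSO, duplicates. CASP8 mRNA by qRT-PCR, normalized to ACTB, GAPDH, POLR2A; bidirectional fit versus DMSO.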

Read-out in experiment [11]: Cytochrome P450 (CYP2B6), CYP2B6 (gene 1555)
Briefly: LTEA_HepaRG_CYP2B6: Life Technologies and Expression Analysis (LTEA) Assay for Cytochrome P450 (CYP2B6) using HepaRG (AID 2283481). The procedure, abridged: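 Read-out is CYP2B6 mRNA by TaqMan qRT-PCR, normalized to three housekeeping genes and fitted bidirectionally against 0.5% DMSO baseline. Human HepaRG cells received test chemicals for 48 h, top concentration 100 uM, half-log dilutions.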

Read-out in experiment [12]: Cytochrome P450 2C19 (Homo sapiens) (UniProt P33261)
Put plainly: LTEA_HepaRG_CYP2C19: Life Technologies and Expression Analysis (LTEA) Assay for CYP2C19 using HepaRG (AID 2283482). The procedure, abridged: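 HepaRG, 48 h chemical exposure, 8-pt half-log series from 100 uM in 0.5% DMSO, duplicates. Readout: CYP2C19 mRNA by TaqMan qRT-PCR, housekeeping-normalized. Bidirectional fit vs DMSO baseline; phenobarbital 1mM as induction control.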

Read-out in experiment [13]: CYP2C8 (gene 1558)
Put plainly: LTEA_HepaRG_CYP2C8: Life Technologies and Expression Analysis (LTEA) Assay for CYP2C8 using HepaRG (AID 2283483). The procedure, abridged:
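Differentiated HepaRG cells in serum-free induction medium exposed 48 h in duplicate to 8 half-log concentrations from 100 uM in 0.5% DMSO. CYP2C8 mRNA by qRT-PCR normalized to ACTB, GAPDH, POLR2A; bidirectional fit versus DMSO.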

Read-out in experiment [14]: CYP2C9 (gene 1559)
Put plainly: LTEA_HepaRG_CYP2C9: Life Technologies and Expression Analysis (LTEA) Assay for CYP2C9 using HepaRG (AID 2283484). The procedure, abridged: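 Differentiated human HepaRG cells in serum-free induction medium were exposed 48 h to chemicals in 8-point half-log series from 100 uM (0.5% DMSO), in duplicate. CYP2C9 mRNA was measured by qRT-PCR, normalized to ACTB/GAPDH/POLR2A, with bidirectional fitting versus DMSO.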

Read-out in experiment [15]: CYP2E1 (gene 1571)
Briefly: LTEA_HepaRG_CYP2E1: Life Technologies and Expression Analysis (LTEA) Assay for CYP2E1 using HepaRG (AID 2283485). The procedure, abridged: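 Differentiated HepaRG cells were treated in duplicate for 48 h with chemicals in 0.5% DMSO, from 100 uM downward in half-log dilutions. RNA was then analysed by qRT-PCR for CYP2E1 induction or loss.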

Read-out in experiment [16]: CYP4A11 (gene 1579)
Briefly: LTEA_HepaRG_CYP4A11: Life Technologies and Expression Analysis (LTEA) Assay for CYP4A11 using HepaRG (AID 2283486). The procedure, abridged:
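CYP4A11 transcript levels were quantified by TaqMan qRT-PCR after HepaRG human liver cells were treated for 48 hours with test chemicals (top 100 uM, half-log dilutions, 0.5% DMSO). Gain or loss of signal was fitted relative to DMSO.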

Read-out in experiment [17]: Cytochrome P450 3A4 (Homo sapiens) (UniProt P08684)
Put plainly: LTEA_HepaRG_CYP3A4: Life Technologies and Expression Analysis (LTEA) Assay for CYP3A4 using HepaRG (AID 2283487). The procedure, abridged: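 Differentiated HepaRG cells in serum-free induction medium exposed in duplicate for 48 h to 8 half-log concentrations up to 100 uM in 0.5% DMSO. CYP3A4 mRNA measured by qRT-PCR normalized to ACTB, GAPDH and POLR2A; bidirectional fit versus DMSO.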

Read-out in experiment [18]: DNA damage-inducible transcript 3 (DDIT3), DDIT3 (gene 1649)
Put plainly: LTEA_HepaRG_DDIT3: Life Technologies and Expression Analysis (LTEA) Assay for DNA damage-inducible transcript 3 (DDIT3) using HepaRG (AID 2283488). The procedure, abridged: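 Changes in DDIT3 transcript, in either direction relative to 0.5% DMSO vehicle, were quantified by TaqMan qRT-PCR after 48 h chemical exposure of HepaRG cells at 8 concentrations, maximum 100 uM.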

Read-out in experiment [19]: Pro-epidermal growth factor (Homo sapiens) (UniProt P01133)
Put plainly: LTEA_HepaRG_EGF: Life Technologies and Expression Analysis (LTEA) Assay for Epidermal growth factor (EGF) using HepaRG (AID 2283489). The procedure, abridged: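 qRT-PCR readout of EGF transcript after 48 h chemical exposure of HepaRG cells; eight concentrations from 100 uM down in half-log steps, duplicate wells, 0.5% DMSO vehicle. Bidirectional curve fitting against DMSO baseline.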

Read-out in experiment [20]: Early growth response protein 1 (EGR1) transcription factor, EGR1 (gene 1958)
Briefly: LTEA_HepaRG_EGR1: Life Technologies and Expression Analysis (LTEA) Assay for Early growth response protein 1 (EGR1) transcription factor using HepaRG (AID 2283490). The procedure, abridged: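 Differentiated HepaRG cells in serum-free induction medium exposed 48 hours, duplicate, to 8 half-log concentrations up to 100 uM in 0.5% DMSO. EGR1 mRNA measured by TaqMan qRT-PCR, normalized to ACTB, GAPDH, POLR2A; bidirectional fit versus DMSO.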

Calls of active or inactive are those of the source. Rule for the calls: active = hit-call score of the fitted dose curve at least 0.9, where 1 is the maximum; inactive = score below 0.9.

Caspase-3 (Homo sapiens), sequence (P42574 whole entry, looked up): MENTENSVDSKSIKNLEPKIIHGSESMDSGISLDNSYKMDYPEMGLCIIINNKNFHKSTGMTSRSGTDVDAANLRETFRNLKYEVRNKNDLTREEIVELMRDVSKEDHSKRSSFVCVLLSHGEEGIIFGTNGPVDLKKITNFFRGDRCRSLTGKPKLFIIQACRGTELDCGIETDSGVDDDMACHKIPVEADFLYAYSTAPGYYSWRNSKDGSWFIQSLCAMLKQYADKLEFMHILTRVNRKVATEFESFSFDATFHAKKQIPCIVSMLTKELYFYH
Apoptosis regulator Bcl-2 (Homo sapiens), sequence (P10415 whole entry, looked up): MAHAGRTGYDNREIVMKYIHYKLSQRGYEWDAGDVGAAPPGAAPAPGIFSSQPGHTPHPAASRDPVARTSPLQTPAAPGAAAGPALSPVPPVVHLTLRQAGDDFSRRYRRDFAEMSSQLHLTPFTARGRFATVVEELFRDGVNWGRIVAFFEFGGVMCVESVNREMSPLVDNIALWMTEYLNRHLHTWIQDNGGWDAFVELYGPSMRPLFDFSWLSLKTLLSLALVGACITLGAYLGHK
Cytochrome P450 3A4 (Homo sapiens), sequence (P08684 whole entry, looked up): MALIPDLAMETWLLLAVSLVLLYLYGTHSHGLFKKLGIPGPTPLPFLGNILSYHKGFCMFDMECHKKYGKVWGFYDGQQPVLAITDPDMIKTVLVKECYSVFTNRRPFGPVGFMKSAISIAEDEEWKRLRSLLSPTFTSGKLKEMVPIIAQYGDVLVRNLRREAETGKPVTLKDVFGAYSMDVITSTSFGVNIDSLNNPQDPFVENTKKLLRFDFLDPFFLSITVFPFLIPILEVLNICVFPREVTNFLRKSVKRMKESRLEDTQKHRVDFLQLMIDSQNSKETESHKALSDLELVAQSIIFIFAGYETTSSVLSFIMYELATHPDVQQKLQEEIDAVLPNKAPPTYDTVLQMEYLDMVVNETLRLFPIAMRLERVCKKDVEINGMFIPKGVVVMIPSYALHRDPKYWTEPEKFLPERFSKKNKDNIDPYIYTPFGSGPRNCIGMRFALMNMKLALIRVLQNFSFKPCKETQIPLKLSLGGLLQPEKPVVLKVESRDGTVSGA
Cytochrome P450 2C19 (Homo sapiens), sequence (P33261 whole entry, looked up): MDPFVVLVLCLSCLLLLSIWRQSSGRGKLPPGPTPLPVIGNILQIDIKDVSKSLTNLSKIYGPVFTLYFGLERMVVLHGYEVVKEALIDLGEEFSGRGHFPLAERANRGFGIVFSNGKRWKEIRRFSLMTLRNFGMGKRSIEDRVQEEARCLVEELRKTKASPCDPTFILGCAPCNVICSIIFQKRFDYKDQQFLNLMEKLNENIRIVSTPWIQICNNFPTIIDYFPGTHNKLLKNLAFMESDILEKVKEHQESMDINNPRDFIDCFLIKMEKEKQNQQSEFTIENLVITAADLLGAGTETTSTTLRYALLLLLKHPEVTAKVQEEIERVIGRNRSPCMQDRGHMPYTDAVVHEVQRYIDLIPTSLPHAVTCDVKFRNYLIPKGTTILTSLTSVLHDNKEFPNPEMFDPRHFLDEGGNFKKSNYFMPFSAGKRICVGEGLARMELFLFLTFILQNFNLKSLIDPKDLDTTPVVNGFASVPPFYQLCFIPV

On to `CC(=O)CC(C)(C)O`, for which the call in [1], in experiment [2], in [3], in experiment [4], in [5] and in experiment [6] was inactive. Further, the outcome in experiment [7], in experiment [8], in [9], in experiment [10], in experiment [11] and in experiment [12] was inactive. Also, the outcome in experiment [13], in experiment [14], in [15], in [16], in experiment [17] and in [18] was inactive. Further, the call in [19] and in [20] was inactive.
As a reminder, the AC50 is the concentration at which the activity in the assay is half-maximal. Turning to `CCc1ccc(CCOc2ccc(CC3SC(=O)NC3=O)cc2)nc1` (configuration not stated), the compound was classed as inactive in experiment [1], in experiment [3], in experiment [6], in experiment [7], in experiment [8] and in experiment [10]. Moreover, the compound was classed as inactive in [19]. Besides, the AC50 in [4] was 84.6 µM (active); in experiment [5] it was 72.6 µM (active); in [9], 31.6 µM (active); in experiment [11], 92.5 µM (active); in [13], 88.4 µM (active); in experiment [14], 77.6 µM (active). In addition, the AC50 in [15] was 48.5 µM (active); in [16], 85.9 µM (active); in experiment [18], 91.3 µM (active); in experiment [20] it was 15.1 µM (active).
For the compound `N#C[C@@H]1CC(F)(F)CN1C(=O)CNC1CC2CCC(C1)N2c1ncccn1` (some centres not stated), the compound was called inactive in experiment [1], in experiment [2], in [3], in [4], in experiment [5] and in experiment [6]. Besides, the outcome in [7], in [8], in [10], in experiment [13], in experiment [14] and in experiment [15] was inactive. Further, the result in experiment [16], in [18], in [19] and in experiment [20] was inactive. The concentration at half-maximal activity (AC50) in [9] was 64.4 µM (active); in experiment [11], 27.8 µM (active); in [12], 69 µM (active); in experiment [17] it was 50 µM (active).
As for `OCCC(F)(F)C(F)(F)C(F)(F)C(F)(F)C(F)(F)C(F)(F)F`, the call in experiment [1], in [2], in experiment [3], in experiment [4], in experiment [5] and in experiment [6] was inactive. Moreover, the compound was classed as inactive in [7], in experiment [8], in experiment [9], in [10], in experiment [11] and in experiment [12]. Besides, the call in experiment [13], in experiment [14], in experiment [15], in experiment [16], in experiment [17] and in experiment [18] was inactive. Also, the compound was classed as inactive in experiment [19] and in [20].
